A short description of assay [1]: compounds binding Alexa647 anti-His antibody – biochemical, small-molecule microarray, 635 nm fluorescence, artefact control for SMM control protein annotation, primary screen (AID 1128).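 Further: score merges feature fluorescence with signal-to-noise for each printed compound spot.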 Particulars: higher = more signal.
Assay [2] concerns Human papillomavirus type 1a E7 protein (residues 1-88). Nature of the assay: HPV1a E7 small-molecule binders, primary screen, biochemical, small-molecule microarray, residues 1-88, 635 nm (AID 1129). Particulars: small-molecule microarray binding, fluorescence 635 nm; higher = more signal.
Assay [3] concerns the target Focal adhesion kinase 1 (Homo sapiens) (UniProt Q05397). As to the kind of experiment: PTK2 protein binding on printed compound slides – biochemical, small-molecule microarray, 635/667 nm fluorescence, BSA, DTT, primary screen (AID 1130).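 Further: composite of spot emission at 667 nm and signal to noise over triplicate slides.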 Particulars: 635 nm fluorescence, higher = more signal.
Assay [4] has as its system Fibrinogen (Alexa647-labelled). As to the kind of experiment: Alexa647-fibrinogen binding to printed small molecules – biochemical, small-molecule microarray, 635/667 nm fluorescence, artefact control for SMM control-protein annotation, profiling panel (AID 1131).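 Further: z-score merges 667 nm fluorescence with per-spot signal-to-noise over triplicate slides.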 Conditions: fibrinogen-A647 binding fluorescence, higher = more signal.
Assay [5] addresses Follistatin (Homo sapiens) (UniProt P19883). Nature of the assay: FST protein binding to printed compounds – biochemical, small-molecule microarray, 635/667 nm fluorescence, primary screen (AID 1132). Particulars: 635 nm fluorescence, higher = more signal.
For assay [6], the target named is Fibroblast growth factor 2 (Homo sapiens) (UniProt P09038). As to the kind of experiment: basic fibroblast growth factor binding to printed compounds – biochemical, small-molecule microarray, 635/667 nm fluorescence, primary screen (AID 1133). Particulars: FGF2, fluorescence 635/667, higher = more signal.
Fibroblast growth factor 2 (Homo sapiens), sequence (P09038 whole entry, looked up): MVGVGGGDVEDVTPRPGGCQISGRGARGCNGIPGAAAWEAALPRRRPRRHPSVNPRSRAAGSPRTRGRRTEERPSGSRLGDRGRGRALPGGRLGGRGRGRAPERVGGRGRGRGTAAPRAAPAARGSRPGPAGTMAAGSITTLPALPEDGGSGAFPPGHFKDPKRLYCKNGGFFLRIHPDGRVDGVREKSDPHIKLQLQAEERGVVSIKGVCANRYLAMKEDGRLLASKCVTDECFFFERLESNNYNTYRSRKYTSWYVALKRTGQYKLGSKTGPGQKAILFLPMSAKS
Assay [7] can be described thus: JC-1 mitochondrial potential readout, lung cancer cells – cell-based, A549, JC-1 fluorescence, basal, 24 h, 100 nL, profiling panel (AID 1138).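 Further: A549 lung adenocarcinoma cells under basal conditions with no added stimulus; test concentration not given here.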 Particulars: higher = more signal.
The subject of the next assay is Lefty1. Nature of the assay: Lefty1 protein binding to printed compounds – biochemical, small-molecule microarray, 635/667 nm fluorescence, primary screen (AID 1139). Particulars: fluorescence 635/667, higher = more signal.
Assay [8] deals with wheat germ agglutinin (Triticum aestivum), Alexa647-labelled. Nature of the assay: Alexa647-WGA lectin binding to printed small molecules – biochemical, small-molecule microarray, 635/667 nm fluorescence, artefact control for SMM control-protein annotation, profiling panel (AID 1140).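 Further: score merges 667 nm feature emission with signal to noise over triplicate slides.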 Conditions: WGA-A647 binding, 635 nm fluorescence, higher = more signal.
The target of assay [9] is Luciferin 4-monooxygenase (Photinus pyralis) (UniProt P08659). As to the kind of experiment: inhibition of purified Photinus pyralis luciferase – biochemical, luminescence, purified enzyme, 2006 set, primary screen (AID 1141).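 Further: cell-free assay with purified firefly luciferase at 100 ng per well in PBS; test concentration not given here.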 Particulars: purified firefly luciferase, SteadyGlo luminescence, 30 min; higher = more signal, called active from +8 up or from −8 down.
Luciferin 4-monooxygenase (Photinus pyralis), sequence (P08659 whole entry, looked up): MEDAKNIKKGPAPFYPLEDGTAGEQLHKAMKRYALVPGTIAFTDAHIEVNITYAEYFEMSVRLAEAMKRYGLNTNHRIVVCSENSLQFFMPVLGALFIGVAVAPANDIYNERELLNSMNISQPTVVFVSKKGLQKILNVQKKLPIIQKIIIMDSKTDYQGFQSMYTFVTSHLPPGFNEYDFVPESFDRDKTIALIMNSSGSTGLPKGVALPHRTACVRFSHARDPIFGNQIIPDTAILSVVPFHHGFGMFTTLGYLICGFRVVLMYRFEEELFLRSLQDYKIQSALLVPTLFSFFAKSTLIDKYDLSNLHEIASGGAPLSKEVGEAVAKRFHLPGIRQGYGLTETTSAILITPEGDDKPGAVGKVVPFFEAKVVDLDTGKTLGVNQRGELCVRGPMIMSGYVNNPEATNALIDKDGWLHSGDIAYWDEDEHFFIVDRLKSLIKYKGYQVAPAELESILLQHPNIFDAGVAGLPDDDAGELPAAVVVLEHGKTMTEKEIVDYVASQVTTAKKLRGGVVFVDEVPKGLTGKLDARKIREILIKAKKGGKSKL
In assay [10] the test system is Wnt5a (protein binding on small-molecule microarray). Nature of the assay: small molecules binding Wnt5a protein – biophysical, small-molecule microarray, 635/667 nm fluorescence, primary screen (AID 1142).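 Further: fluorescence read at 667 nm with signal to noise per printed feature.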 Conditions: 635 nm fluorescence, higher = more signal.
Assay [11] can be described thus: ATP-based viability of Huh7 replicon cells – cell-based, CellTiter-Glo luminescence, basal, 48 h, cytotoxicity control for HCV replication inhibitor project, primary screen (AID 1143).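 Further: Huh7 hepatoma cells carrying a hepatitis C replication reporter with no stimulus; test concentration not given here.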 Conditions: higher = more signal, called active from +8 up or from −8 down. (In antiviral work, replicon cells carry a viral genome segment that copies itself.)
Assay [12] can be described thus: Pseudomonas biofilm growth suppression – PAO1 strain, BacTiter-Glo luminescence, LB-PBS, primary screen (AID 1144). Conditions: P. aeruginosa PAO1 biofilm, 12 h, higher = more signal.
The nature of assay [13]: basal CRE-LacZ reporter activity in PC12 – cell-based, unstimulated, primary screen (AID 1145). Particulars: no forskolin, luminescence, 4.5 h, higher = more signal, called active from +8 up or from −8 down.
The nature of assay [14]: forskolin-driven CRE-LacZ activity in PC12 – cell-based, CRE-LacZ reporter, forskolin-stimulated, primary screen (AID 1146).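 Further: PC12 cells with 6xCRE LacZ reporter stimulated by forskolin 10 µM; beta-galactosidase reporter signal reflecting CREB driven transcription.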 Conditions: luminescence, 4.5 h, higher = more signal, called active from +8 up or from −8 down.
The target of assay [15] is Streptavidin (Streptomyces avidinii) (UniProt P22629). Nature of the assay: compounds binding control protein streptavidin – biophysical, small-molecule microarray, 635/667 nm fluorescence, artefact control for SMM compound annotation, primary screen (AID 1147).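 Further: signal reflects streptavidin binding to arrayed compounds as a control protein.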 Conditions: higher = more signal.
Streptavidin (Streptomyces avidinii), sequence (P22629 whole entry, looked up): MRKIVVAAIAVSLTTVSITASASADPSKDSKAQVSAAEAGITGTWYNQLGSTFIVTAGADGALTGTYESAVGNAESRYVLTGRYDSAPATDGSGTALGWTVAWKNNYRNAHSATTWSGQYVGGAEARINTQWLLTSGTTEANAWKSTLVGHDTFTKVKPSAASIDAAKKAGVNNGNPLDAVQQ
Assay [16] is described as follows: probe aInhba binding on compound microarray – biochemical, small-molecule microarray, 635/667 nm fluorescence, primary screen (AID 1148).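 Further: score merges 667nm spot fluorescence with signal-to-noise for antibody binding to printed compounds.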 Particulars: higher = more signal.
Assay [17] deals with Torsin-1A (Homo sapiens) (UniProt O14656). As to the kind of experiment: TOR1A wild-type binding on microarray – cell lysate, small-molecule microarray, lysate, 635/667 nm, primary screen (AID 1149). Conditions: COS7 hTOR1A-WT lysate, 635 nm fluorescence, higher = more signal.
Torsin-1A (Homo sapiens), sequence (O14656 whole entry, looked up): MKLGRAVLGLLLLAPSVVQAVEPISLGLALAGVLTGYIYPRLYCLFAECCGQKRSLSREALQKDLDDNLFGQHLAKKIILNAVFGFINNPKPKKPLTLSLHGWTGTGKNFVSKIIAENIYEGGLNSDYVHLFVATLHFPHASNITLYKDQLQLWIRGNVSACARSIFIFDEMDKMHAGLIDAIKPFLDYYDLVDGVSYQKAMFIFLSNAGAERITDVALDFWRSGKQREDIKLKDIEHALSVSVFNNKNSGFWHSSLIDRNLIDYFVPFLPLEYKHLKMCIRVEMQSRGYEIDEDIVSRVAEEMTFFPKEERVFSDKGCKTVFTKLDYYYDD
Assay [18] shares this target. Nature of the assay: torsin A mutant lysate binding on microarrays – cell lysate, small-molecule microarray, COS7 lysate, 635/667 nm fluorescence, primary screen (AID 1150).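 Further: score pools 667 nm emission and signal to noise measuring lysate protein binding.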 Conditions: COS7 hTOR1A mutant lysate, 635 nm fluorescence, higher = more signal.
In assay [19] the test system is Sonic hedgehog protein (Shh). Nature of the assay: Sonic hedgehog microarray binding compounds – biochemical, small-molecule microarray, 635/667 nm fluorescence, primary screen (AID 1151).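 Further: Shh protein binding to compounds spotted on small-molecule microarray slides; score combines spot fluorescence intensity with signal-to-noise across triplicate slides.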 Conditions: 635 nm fluorescence, higher = more signal.

We go through five compounds from PubChem BioAssay.

Molecules are shown by their SMILES. The source made the active and inactive calls. Unless noted, how the calls were made is not given here.

Focal adhesion kinase 1 (Homo sapiens), sequence (Q05397 whole entry, looked up): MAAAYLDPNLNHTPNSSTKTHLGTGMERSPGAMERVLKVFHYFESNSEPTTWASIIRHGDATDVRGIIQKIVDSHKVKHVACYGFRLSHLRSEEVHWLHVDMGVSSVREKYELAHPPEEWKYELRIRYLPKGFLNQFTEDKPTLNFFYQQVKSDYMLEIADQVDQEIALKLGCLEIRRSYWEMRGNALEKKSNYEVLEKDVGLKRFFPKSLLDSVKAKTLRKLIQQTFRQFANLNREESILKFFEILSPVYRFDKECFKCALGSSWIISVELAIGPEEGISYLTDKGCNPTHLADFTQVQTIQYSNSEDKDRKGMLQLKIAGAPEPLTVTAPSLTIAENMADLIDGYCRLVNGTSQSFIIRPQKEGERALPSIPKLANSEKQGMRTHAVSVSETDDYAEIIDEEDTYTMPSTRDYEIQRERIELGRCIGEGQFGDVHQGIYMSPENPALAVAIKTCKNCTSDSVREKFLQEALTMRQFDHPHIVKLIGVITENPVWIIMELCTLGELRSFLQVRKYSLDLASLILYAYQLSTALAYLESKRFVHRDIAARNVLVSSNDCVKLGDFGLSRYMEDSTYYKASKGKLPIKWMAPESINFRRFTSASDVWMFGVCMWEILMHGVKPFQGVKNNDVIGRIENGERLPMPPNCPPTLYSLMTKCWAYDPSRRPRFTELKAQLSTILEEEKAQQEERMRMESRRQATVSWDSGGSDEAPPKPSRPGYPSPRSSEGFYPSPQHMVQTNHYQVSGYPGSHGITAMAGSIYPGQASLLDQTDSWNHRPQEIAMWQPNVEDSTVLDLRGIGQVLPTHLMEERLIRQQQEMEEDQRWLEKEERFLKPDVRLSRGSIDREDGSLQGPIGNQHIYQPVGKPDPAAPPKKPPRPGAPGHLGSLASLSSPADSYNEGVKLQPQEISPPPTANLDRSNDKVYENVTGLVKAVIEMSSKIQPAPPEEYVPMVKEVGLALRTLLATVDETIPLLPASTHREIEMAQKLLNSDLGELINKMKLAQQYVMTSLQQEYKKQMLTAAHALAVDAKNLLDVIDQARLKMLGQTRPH
Follistatin (Homo sapiens), sequence (P19883 whole entry, looked up): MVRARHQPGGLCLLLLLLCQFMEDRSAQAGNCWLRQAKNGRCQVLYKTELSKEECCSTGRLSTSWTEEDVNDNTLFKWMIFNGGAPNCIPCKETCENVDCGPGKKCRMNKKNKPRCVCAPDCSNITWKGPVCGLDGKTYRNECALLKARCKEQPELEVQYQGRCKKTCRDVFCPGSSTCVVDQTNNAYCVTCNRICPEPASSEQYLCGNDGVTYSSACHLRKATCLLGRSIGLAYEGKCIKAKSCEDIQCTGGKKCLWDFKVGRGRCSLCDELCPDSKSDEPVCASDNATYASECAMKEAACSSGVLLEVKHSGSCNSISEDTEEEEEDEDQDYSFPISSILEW

For the compound `O=C1[C@H]2[C@H]3[C@H](O)[C@H](O)CC(=NOCc4ccccc4)[C@@H]3CC[C@H]2C(=O)N1C[C@@H]1CCCO1`, the composite z-score is -0.016 in assay [1]; -0.182 in [2]; 0.205 in assay [3]; 0.237 in assay [4]; -0.0829 in assay [5]; 0.0592 in [6]. Moreover, the composite z-score in the assay on Lefty1 is -0.0955; in assay [8] it was -0.396; in assay [10], 0.0388; in [15] it was 0.632; in assay [16], -0.157; with Torsin-1A (Homo sapiens) [17], 0.304. In addition, the composite z-score stood at 0.198 with Torsin-1A (Homo sapiens) [18] and 0.317 in assay [19]. Further, the z-score in assay [7] is -0.485; in [9] it was 0.903 (inactive); in assay [11] it was 0.379 (inactive); in assay [12] it was -0.614 (inactive); in assay [13] it was -0.115 (inactive); in assay [14], 0.105 (inactive).
Take `CCOC(=O)[C@H](CC(C)C)NC(=O)CCC1CC(OC(=O)NCc2cccc3ccccc23)CC2(CCCC(COC(=O)NCCc3ccc(Cl)cc3)O2)O1` (stereo not given in full): the composite z-score in assay [1] turned out to be 0.372; in assay [2], 0.484; in [3], 0.218; in assay [4] it was 0.635; in assay [5], 0.547; in assay [6] it was 0.352. Besides, the composite z-score with Lefty1 was 0.863; in assay [8] it was 0.844; in assay [10], 0.0502; in assay [15], 0.614; in [16] it was -0.0987; in the assay with Torsin-1A (Homo sapiens) [17], 0.549. The composite z-score in the assay with Torsin-1A (Homo sapiens) [18] was found to be 0.372; in assay [19] it was 0.728. For the same compound, the z-score in assay [7] is 0.31; in assay [9], 0.226 (inactive); in assay [11], -0.933 (inactive); in assay [12], -1.39 (inactive); in assay [13], -0.707 (inactive); in assay [14] it was -1.17 (inactive).
As to `C=CC[C@@H]1C=C[C@H](ON=C(C)CCC(=O)OC[C@H]2O[C@H](C#Cc3ccccc3)C=C[C@@H]2Oc2ccc(C)cc2)[C@@H](CO)O1`, the composite z-score in assay [1] was -0.443; in [2], 0.828; in [3] it was -0.0073; in assay [4] it was 0.955; in assay [5] it was 0.656; in assay [6], 0.42. Further, the composite z-score with Lefty1 was 0.842; in assay [8] it was -0.0056; in assay [10], 0.0897; in assay [15] it was 0.635; in assay [16], -0.0375; with Torsin-1A (Homo sapiens) [17] it was 0.569. For the same compound, the values for the composite z-score (with Torsin-1A (Homo sapiens) [18]; in [19]) were 0.185 and 0.795, respectively. Further, the z-score was -0.0271 in assay [7]; 0.666 (inactive) in assay [9]; -0.273 (inactive) in assay [11]; 0.0915 (inactive) in assay [12]; -0.306 (inactive) in assay [13]; 0.435 (inactive) in assay [14].
Regarding `CCN1C(=O)[C@H]2[C@H]3[C@H](O)[C@H](O)CC(=NOCC(C)C)[C@@H]3CC[C@H]2C1=O`, the composite z-score in [1] turned out to be 0.768; in [2], 1.04; in [3], 0.627; in assay [4], 0.231; in assay [5] it was 0.84; in assay [6] it was 0.0017. The composite z-score in the assay with Lefty1 is 0.625; in assay [8] it was -0.0157; in assay [10], -0.111; in [15], 0.017; in assay [16], 0.038; in the assay with Torsin-1A (Homo sapiens) [17] it was 0.729. Also, the composite z-score with Torsin-1A (Homo sapiens) [18] was 0.634; in [19], 1.31. Besides, the z-score is -0.753 in assay [7]; 0.887 (inactive) in [9]; -0.101 (inactive) in [11]; 0.258 (inactive) in assay [12]; -0.929 (inactive) in assay [13]; -0.2 (inactive) in assay [14].
Turning to `C#CCCCON=C1C[C@@H](O)[C@@H](O)[C@@H]2[C@@H]3C(=O)N(c4ccc(F)cc4F)C(=O)[C@@H]3CC[C@@H]12`, the composite z-score in assay [1] is -0.0071; in assay [2], 0.111; in [3] it was 0.131; in assay [4] it was 0.265; in assay [5] it was 0.141; in assay [6] it was 0.474. The composite z-score with Lefty1 is 0.322; in assay [8] it was 0.238; in assay [10] it was 0.09; in [15], -0.091; in [16] it was -0.213; in the assay with Torsin-1A (Homo sapiens) [17], 0.061. Further, the composite z-score with Torsin-1A (Homo sapiens) [18] is 0.0576; in assay [19], 0.351. Besides, the z-score in assay [7] is -0.633; in assay [9] it was 1.04 (inactive); in assay [11], -0.459 (inactive); in assay [12], 0.589 (inactive); in assay [13], -0.564 (inactive); in assay [14] it was -0.392 (inactive).
